Experimental data from PubChem BioAssay AID743446 (Broad Institute, 2014).
Results with a measured potency or affinity are listed apart. Activity calls are given as the source filed them. No rule for the calls is given here.

Experiment: HEK293 cell cytotoxicity, dose response, cytotoxicity control, plate reader, cherry-picked samples (AID 743446)
Details: hits give low values; at 26 µM unless noted

Question: For `Cc1ccc(-c2csc(Nc3ccccn3)n2)cc1`, which max activity is on record?
Answer: -11.1% (inactive)

Question: With `c1ccc(-c2cn3c4c(sc3n2)CCCC4)cc1` as the compound, how does the max activity read?
Answer: -19.5% (inactive)

Question: Which max activity does the source give for `O=C(Nc1ccc2c(c1)OCCO2)c1ccc(Cl)cc1Cl` here?
Answer: -20.3% [at 3 µM] (inactive)

Question: Which max activity does the source give for `COc1ccc(S(=O)(=O)Nc2ccc3c(c2)C(=O)N([C@H](C)CO)C[C@H](C)[C@H](CN(C)S(=O)(=O)c2ccc(F)cc2)OCCCC[C@@H](C)O3)cc1` here?
Answer: -23.7% [at 12 µM] (inactive)

Question: For `CC(C)c1ccc(NC(=O)N2CCN(S(=O)(=O)c3ccccc3)CC2)cc1`, which max activity is on record?
Answer: 17.9% [at 0.38 µM] (inactive)

Question: With `c1ccc(-n2nnc3c(N4CCOCC4)ncnc32)cc1` as the compound, how does the max activity read?
Answer: 32.3% [at 0.8 µM] (inactive)

Question: Which max activity does the source give for `COc1ccc(N(CC(=O)NCc2cccs2)S(=O)(=O)c2ccc(C(C)=O)cc2)cc1` here?
Answer: -10.6% [at 3 µM] (inactive)

Question: With `Clc1ccc(-n2ncc3c(N4CCCC4)ncnc32)cc1` as the compound, how does the max activity read?
Answer: 13.4% (inactive)

Question: With `O=C(CN1CCOc2ccccc21)NCc1ccc(F)cc1` as the compound, how does the max activity read?
Answer: 16.4% [at 6 µM] (inactive)

Question: Which max activity does the source give for `C[C@H](CO)N1C[C@H](C)[C@H](CN(C)C(=O)Nc2ccccc2)OCCCC[C@H](C)Oc2ccc(NC(=O)C3CCCCC3)cc2C1=O` here?
Answer: 9.5% [at 3 µM] (inactive)

Question: Which max activity does the source give for `CC(=O)c1ccc(Nc2nc(-c3sc(C)nc3C)cs2)cc1` here?
Answer: -13.6% (inactive)

Question: For `O=C(O)c1ccc(N/N=C/c2ccc(OC(=O)c3cccc(Cl)c3)cc2)cc1`, which max activity is on record?
Answer: -7.42% [at 3 µM] (inactive)

Question: For `C[C@H](CO)N1C[C@H](C)[C@H](CN(C)Cc2ccc(C(F)(F)F)cc2)Oc2ccc(NC(=O)Nc3ccc(F)cc3)cc2C1=O`, which max activity is on record?
Answer: -29.9% (inactive)

Question: With `COc1ccc(C(=O)CC(Sc2ccccc2N)c2ccc(OC)cc2)cc1` (stereo not drawn) as the compound, how does the max activity read?
Answer: 24.8% [at 0.8 µM] (inactive)

Question: Which max activity does the source give for `CCn1c2ccccc2c2cc(CNCc3ccc(OC)cc3OC)ccc21` here?
Answer: -98.9% (inactive)

Question: Which max activity does the source give for `COc1ccc(S(=O)(=O)N2CCCCN3[C@H](CO)[C@H](c4ccc(-c5cccnc5)cc4)[C@@H]3C2)cc1` here?
Answer: -10.9% [at 12 µM] (inactive)

Question: With `COc1ccc(-c2cc(C(=O)Nc3cccc(O)c3)no2)cc1` as the compound, how does the max activity read?
Answer: 75.5% [at 0.195 µM] (inactive)

Question: Which max activity does the source give for `Cc1ccc2nc(-c3ccccc3)nn2c1` here?
Answer: 68.6% [at 3 µM] (inactive)

Question: Which max activity does the source give for `Cc1ccoc1C(=O)Nc1ccc2ccccc2c1` here?
Answer: -16.8% [at 0.1 µM] (inactive)

Question: With `O=C(Nc1ccc(NC(=O)c2ccco2)nc1)c1ccco1` as the compound, how does the max activity read?
Answer: -22.6% (inactive)

Question: Which max activity does the source give for `C=CCNC(=O)c1c(Cl)nc(C)c([N+](=O)[O-])c1C` here?
Answer: 11.7% [at 0.1 µM] (inactive)

Question: With `Cc1c(NC(=O)c2ccc(-c3ccccc3)cc2)cccc1C(=O)O` as the compound, how does the max activity read?
Answer: 41.3% (inactive)

Question: With `Cc1cc(C(=O)COC(=O)C2CC2)c(C)n1-c1ccc(F)cc1` as the compound, how does the max activity read?
Answer: 9.72% [at 12 µM] (inactive)

Question: With `Cc1ccccc1C(=O)Nc1ccc2c(c1)OCCO2` as the compound, how does the max activity read?
Answer: -9.3% [at 0.05 µM] (inactive)

Question: With `COc1ccc(-c2cc3nc(NCC4CCCCC4)n(C)c(=O)c3s2)cc1OC` as the compound, how does the max activity read?
Answer: 41.6% [at 1.6 µM] (inactive)

Question: Which max activity does the source give for `COc1ccc(C(=O)Nc2ccc3ccccc3c2)cc1` here?
Answer: 26.8% [at 0.8 µM] (inactive)

Question: With `N#C[C@@H]1[C@H](c2ccc(C#CC3CCCCC3)cc2)[C@@H](CO)N1C(=O)c1cccc(F)c1` as the compound, how does the max activity read?
Answer: 43.6% [at 0.09 µM] (inactive)

Question: For `COc1cccc(-c2ccc(C3[C@@H]4CN(C(=O)C5CC5)C[C@H]3N4)cc2)c1` (stereo partly drawn), which max activity is on record?
Answer: 15.1% [at 3 µM] (inactive)

Question: Which max activity does the source give for `COc1cccc(C(=O)Nc2ccc3c(c2)OC[C@@H](C)N(CC2CC2)C[C@H](C)[C@H](OC)CN(C)C3=O)c1` here?
Answer: 13% [at 0.05 µM] (inactive)

Question: For `Nc1nccc(-c2cc(-c3ccc(Cl)cc3Cl)no2)n1`, which max activity is on record?
Answer: 47.2% [at 6 µM] (inactive)

Question: For `C[C@H]1CCCCO[C@H](CN(C)C(=O)Nc2cccc3ccccc23)[C@@H](C)CN([C@@H](C)CO)C(=O)c2cc(NS(=O)(=O)c3cn(C)cn3)ccc2O1`, which max activity is on record?
Answer: 21.9% [at 0.05 µM] (inactive)

Question: With `COc1ccc(C(=O)CN2C(=O)c3ccccc3S2(=O)=O)cc1` as the compound, how does the max activity read?
Answer: -13.3% [at 0.05 µM] (inactive)

Question: With `Cc1cc(C(=O)CSc2nnc3ccccn23)c(C)n1-c1ccccc1` as the compound, how does the max activity read?
Answer: -21.9% (inactive)

Question: Which max activity does the source give for `Cc1ccc(C(=O)NC2CCCCCCC2)c(Cl)c1` here?
Answer: -18.7% [at 0.38 µM] (inactive)

Question: For `OC1CCC(Nc2ccn3nc(-c4cccc(OCc5ccccc5)c4)cc3n2)CC1` (stereo not drawn), which max activity is on record?
Answer: -14.9% [at 12 µM] (inactive)

Question: With `CC(C)(C)NC(=O)c1cccc(NC(=O)c2ccc3c(c2)C(=O)N(C(C)(C)C)C3=O)c1` as the compound, how does the max activity read?
Answer: 27.3% [at 0.195 µM] (inactive)

Question: Which max activity does the source give for `O=C(COc1ccc2ccccc2c1)Nc1nccs1` here?
Answer: 38.6% [at 0.195 µM] (inactive)

Question: Which max activity does the source give for `Cc1ccc(S(=O)(=O)N(C)C[C@H]2Oc3c(cccc3N(C)C)C(=O)N([C@@H](C)CO)C[C@@H]2C)cc1` here?
Answer: 10.6% [at 6 µM] (inactive)
